# Compounds with a hit are over-represented: about 2.4% of the library has one in this group of screens.
# SENP6 inh: inhibitors of human SENP6 protease; Recombinant SENP6 catalytic domain, aminoluciferin luminescence; inhibition, % at 10 µM; hit rate 1.8% among 330,000; AID 2599;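 active = inhibition above about 50% at the single tested dose, limit read from the data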;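 also: plate controls were DMSO wells with enzyme for no effect and DMSO wells lacking enzyme for full effect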
# Target sequence (Q9GZR1 628-1112 limits assumed): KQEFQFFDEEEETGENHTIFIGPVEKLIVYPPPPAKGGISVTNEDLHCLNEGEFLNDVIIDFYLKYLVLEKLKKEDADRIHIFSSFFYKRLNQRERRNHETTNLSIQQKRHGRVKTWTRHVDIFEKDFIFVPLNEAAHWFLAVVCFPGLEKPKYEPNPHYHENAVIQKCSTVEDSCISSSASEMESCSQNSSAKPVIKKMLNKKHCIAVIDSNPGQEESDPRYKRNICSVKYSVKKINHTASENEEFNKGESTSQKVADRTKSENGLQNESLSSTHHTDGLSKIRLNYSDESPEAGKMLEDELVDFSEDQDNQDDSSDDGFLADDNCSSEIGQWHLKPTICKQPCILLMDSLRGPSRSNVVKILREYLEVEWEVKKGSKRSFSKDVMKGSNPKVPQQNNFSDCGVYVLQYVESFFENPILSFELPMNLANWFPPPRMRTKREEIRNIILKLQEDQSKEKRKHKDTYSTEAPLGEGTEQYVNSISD
# Platelet DG rel: modulates dense granule release in human platelets; inhibition, %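 (compounds screened at 7.5 µM in platelet-rich plasma)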; human platelet-rich plasma, SFLLRN dense granule ATP release, luminescence; hit rate 0.22% among 300,000;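 active = mean replicate score, as percent of positive control, at or above 50; inconclusive = mean below 50 but at least one replicate at or above 50; inactive = mean and every replicate below 50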
# SENP7 inh: blocks the human protease SENP7; Q9BQF6; recombinant SENP7, Z-RLRGG-aminoluciferin luminescence, 40 min; inhibition, % at 5 µM; hit rate 1.5% among 330,000; AID 434973;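 active = inhibition above about 50% at the single test dose, limit read from the data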;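 also: plate controls were DMSO with enzyme for no effect and no enzyme buffer wells for full effect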
# SENP8 block-1: blocks the human protease SENP8; inhibition, % at 10 µM; Q96LD8; hit rate 1.2% among 330,000; purified SENP8, Z-RLRGG-aminoluciferin cleavage, luminescence; in the data active = inhibition above about 50%
# SENP8 block-2: blocks human SENP8 cleavage of Nedd8 substrate. Q96LD8. recombinant SENP8, Nedd8 substrate fluorescence. inhibition, % at 20 µM. hit rate 0.64% among 360,000; in the data active = inhibition mostly above about 40%, no sharp cut-off; inactive = mostly below about 27%
# Starred values were filed as active, the others as inactive; u = inconclusive; x = not tested or not shown.
SMILES,SENP6 inh,Platelet DG rel,SENP7 inh,SENP8 block-1,SENP8 block-2
O=S(=O)(Nc1ccc(O)c2ccccc12)c1ccc(Br)cc1,62*,13,33,22,x
CCOC(=O)c1c(C)[nH]c(N=Nc2ccccc2)c1C,14,-2,9,11,44*
O=C1c2cccc(NCCNCCO)c2C(=O)c2cccc(NCCNCCO)c21,x,x,x,x,44*
COc1ccc(-c2cc(C(=O)Nc3cccnc3)c3ccccc3n2)cc1OC,-2,9,-1,3,-404
O=C(O)c1ccc(N=Nc2c(O)[nH]c3ccccc23)cc1,99*,133*,100*,97*,16
NC(=O)c1ccccc1OCC(=O)N1CCC(Cc2ccccc2)CC1,-10,x,0,5,4
COc1ccc(-c2cc(=O)c3cc(C)ccc3[nH]2)cc1,32,-9,15,19,-134
CCCC[C@@H](CNC)NC[C@H](Cc1ccc(O)cc1)NCCc1ccc(OCC)cc1,-14,-2,-3,-5,25
O=C(O)c1ccccc1NS(=O)(=O)c1ccc(N/N=C/c2cccc(O)c2O)c([N+](=O)[O-])c1,x,x,x,x,39*
O=c1c2ccccc2cnn1-c1nc2ccccc2[nH]1,x,74*,x,x,-372
COc1cccc(-c2nn(-c3ccccc3)cc2C(=O)O)c1,-8,62*,1,-1,14
COc1ccc(C(OCC(O)CNCCc2ccccc2)c2ccc(OC)cc2)cc1 (configuration not stated),x,-15,x,x,21
CCOc1ccc2c(c1)-c1c(ssc1=S)C(C)(C)N2C,-5,2,-6,-5,47*
Cc1cc([N+](=O)[O-])nn1CC(=O)N1c2ccccc2CC1C (configuration not stated),-9,-4,-9,-9,-5
COC(=O)[C@@]12CCCN1[C@H](c1ccc(-c3ccc(Cl)c(Cl)c3)cc1)[C@H]1C(=O)N(C)C(=O)[C@H]12,-39,1,-2,-24,-11
O=c1c2ccccc2sc2ccc(Cl)cc12,39,13,58*,19,-139
Cn1c(=NC(=O)c2ccccc2[N+](=O)[O-])sc2cc(S(C)(=O)=O)ccc21,30,9,57*,-6,20
CCCc1cc(=O)[nH]c(SCC(=O)Nc2c(C)n(C)n(-c3ccccc3)c2=O)n1,0,x,0,-5,3
CC1(C)CC(=O)C2=C(C1)NC(=S)C(C#N)C21CCCCC1 (configuration not stated),-6,14,2,5,6
COc1ccc(-c2cn3cccc(C)c3n2)cc1Br,-9,13,68*,59*,-60
CC12CCC3c4ccc(OCC(=O)O)cc4CCC3C1CCC2=O (configuration not stated),x,x,x,x,-3
COc1ccc(C(=O)Nc2cccc(C(=O)Nc3cc(C)ccn3)c2)cc1,x,x,x,x,8
COc1ccc(CN=Cc2[nH]c3ccc(Br)c(Cl)c3c2O)cc1,-2,-8,0,6,49*
O=C1CCC(c2ccc(-n3ccnc3)cc2)=NN1,-2,82*,0,5,-15
COc1cccc(N=Nc2ccc3cccnc3c2O)c1,90*,7,79*,84*,24
SMILES,SENP6 inh,Platelet DG rel,SENP7 inh,SENP8 block-1,SENP8 block-2
O=C1NCCCC1C(=O)N/N=C/c1cc([N+](=O)[O-])ccc1O (configuration not stated),-15,-1,4,3,45*
CCc1ccc2c(c1)c(N=NC1=NC(=O)CS1)c(O)n2C,5,-3,6,3,40*
CC(C)c1ccc(S(=O)(=O)/N=C2\C=C(NS(=O)(=O)c3ccccc3)C(=O)c3ccccc32)cc1,x,-27,x,x,62*
CCCC(=Nc1ccc(N)cc1)C1=C(O)C(C(=O)OC)C(C)(C)CC1=O (configuration not stated),14,-2,1,6,80*
NC(=O)c1ccccc1NC(=O)COC(=O)CSCc1cccc(Cl)c1,13,x,1,9,-31
CCC(=O)Nc1sc(C(=O)Nc2ccccc2F)c(C)c1C(=O)OC,6,-3,-1,4,9
Cc1ccc(NC(=S)N=Nc2c(O)n(C)c3ccc(S(=O)(=O)N4CCOCC4)cc23)cc1,x,-13,x,x,30*
CC(C)C(C(=O)NC1CCCC1)N1CCC(O)(c2ccc(Cl)cc2)CC1 (configuration not stated),x,x,x,x,19
CCOC(=O)[C@H]1[C@H]2COc3ccccc3[C@@H]2N2C(=O)CN(Cc3ccc(C)cc3)C(=O)[C@@]12C,6,x,0,9,5
COC(=O)c1ccc(N/C(=N/S(=O)(=O)c2ccccc2)c2ccccc2)cc1,0,-6,0,0,2
CN1C[C@@H]2[C@@H]3C(=O)N(Cc4ccccc4)C(=O)[C@@H]3[C@](Cc3ccccc3)(C1=O)N2C(=O)c1ccc(C(C)(C)C)cc1,x,x,x,x,-1
Cc1cc(=O)n2nc(N3CCCC(C(=O)NCc4ccccc4)C3)sc2n1 (configuration not stated),4,69*,-7,10,7
COc1ccc(Cc2c3cc(OC)c(OC)cc3cc[n+]2C)cc1OC,20,1,-6,14,60*
Nc1nc(NC(=O)CCC(=O)O)nn1-c1ccccc1,-9,3,-1,3,38
CCCC(=O)Nc1nc2ccc(C(=O)OCC)cc2s1,-1,0,-7,1,-4
O=C1c2cccc(Sc3ccccc3)c2C(=O)c2c(Sc3ccccc3)cccc21,10,-13,-1,12,52*
O=C(N/N=C1/C(=O)c2cccc3cccc1c23)c1ccc(Cl)cc1,-35,5,-7,-1,48*
Cc1ccc(C)c(S(=O)(=O)N2CCN(C(=O)CCC(=O)c3cc(C)sc3C)CC2)c1,-8,x,-2,-1,2
O=C(CNC(=O)N1CC(=O)Nc2ccccc21)Nc1nccs1,5,-1,-6,-6,-1
O=C1C=C(O)c2c(O)cc(O)c(O)c2C1=O,4,1,4,5,47*
COc1cc(/C=C2/S/C(=N/S(=O)(=O)Cc3ccccc3)NC2=O)c([N+](=O)[O-])cc1OC,9,-1,6,2,42*
Cc1ccccc1NC1=C(C(=O)c2ccccc2)N(C)S(=O)(=O)c2ccccc21,-11,1,5,1,43*
O=[N+]([O-])c1cc(CN2CCN(c3ccccc3)CC2)c(O)c2ncccc12,19,1,9,2,48*
CC1CCN(C2=C(NS(=O)(=O)c3ccccc3)C(=O)c3ccccc3C2=O)CC1,49,15,17,17,33
Cn1nc(C(=O)Nc2nc3ccc(S(C)(=O)=O)cc3s2)ccc1=O,26,53*,11,-8,-6
SMILES,SENP6 inh,Platelet DG rel,SENP7 inh,SENP8 block-1,SENP8 block-2
CCNc1nc(Oc2ccc(=O)n(C)n2)nc(N2CCOCC2)n1,-26,0,-10,2,21
O=C1/C(=N\S(=O)(=O)c2cccs2)C([n+]2cccc(Cc3ccccc3)c2)=C([O-])c2ccccc21,49,-3,30,31,77*
CCN(CCCNc1cc2c(c(N)c1S(=O)(=O)O)C(=O)c1ccccc1C2=O)c1ccccc1,x,x,x,x,57*
Cc1ccc(NC(=O)Nc2ccc3c(c2)CCC3)c(C)c1,12,x,-12,-13,5
CCN(CC)Cc1cc(Nc2c3ccccc3nc3c4ccccc4n(C)c23)cc(CN(CC)CC)c1O,x,x,x,x,-107
Cn1c(N/N=C/c2cc3ccccc3nc2Cl)nc2ccccc21,-8,60*,0,-5,-132

# Assay outcomes deposited in PubChem BioAssay by several laboratories.
